# Measured values: the supplement of paper PMC11417369
# ± gives the standard deviation of the averaged measurements. The full ranking holds about 25,000 sequences; the median of “ln(normalized median fluorescence intensity)” is about 8.6, and the highest 2% start at about 10. Many of the other results were omitted from the sample, so the highest values are more common in it than they were.
# System: PfAP2-EXP AP2 domain (GST-tagged)
# Test: gcPBM binding intensity (ln(normalized median fluorescence intensity)); higher = stronger DNA binding
# How it was run: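 Each value is the highest Masliner-normalised natural-log median intensity across replicate spots of either orientation of a probe. The probes were primer-extended double-stranded 36-bp intergenic genomic sequences on an Agilent 4 × 180k array, alongside negative controls, exposed for 1 h to GST-tagged P. falciparum DNA-binding domains expressed in E. coli. Bound protein was picked up with Alexa488 anti-GST antibody and scanned at 488 nm.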
row,Sequence,gcPBM binding intensity (ln)
1,TGAATATTTCTATATACACACATATAAATATAAATA [CACACA_site7593],8.26 ± 0.36
2,TATATATAAACATAATGTACATATAATAAGTAATAT [XGTACX_site497],8.89 ± 0.45
3,ATATATATATATATATGTACATAATTAATAATTAGA [XGTACX_site5672],10.3 ± 0.25
4,TAGATACATACACGCACACACATATATATATATATA [CACACA_site12],10.2 ± 0.29
5,TATATATATAAACACACACACACATATATATATATT [CACACA_site8814],9.02 ± 0.23
6,TTGATTAAAATTAGTACACACAAAATACATGCGGGG [CACACA_site5284],9.2 ± 0.3
7,TTGTTTCTTAAATTATTTATTTTATATTAAAAAAAA [XGTACX_negctrl_site224],8.31 ± 0.46
8,ATTTTTGAACGGTACAGTACAGAATTTAATTAACCC [XGTACX_site47],9.13 ± 0.54
9,TACAATATAAAATACACACGCACACCGAAAAAAAAA [CACACA_site5865],8.53 ± 0.4
10,TTTTAAATAAATCATGCATGCACATATAATTATATT [TGCATGCA_site151],9.94 ± 0.33
11,GAACATACTCAAATAGCACACACATAAATAAAAATG [CACACA_site9283],8.89 ± 0.56
12,TACATGCATTTCTCATGTACATAATTTTCCCATATT [XGTACX_site5158],8.81 ± 0.4
13,ATTTCCCCTTTTTATTGTACATTTTTATTTGTTACT [XGTACX_site4845],9.14 ± 0.64
14,AAAAATATAACCGTTACACACAAAATAATATGAGAA [CACACA_site3773],8.72 ± 0.43
15,AATTGGAAGAAAAAAAAGGAAGGAAAGTTATTACAT [GTGCAC_negctrl_site74],8.62 ± 0.41
16,ACTAGTAAATTTATATGTACATATATATATATATAG [XGTACX_site2502],8.68 ± 0.24
17,AACATAACAAAAAAAAAAAAAAATATATATATATAT [TGCATGCA_negctrl_site370],10.2 ± 0.41
18,TATATATATTTATAATGTACACATATATGTAAATAT [XGTACX_site3695],8.51 ± 0.2
19,AATATATATATATATACACACACACCGATATATATA [CACACA_site8158],8.79 ± 0.33
20,CATATACGCAAACACACACACATATATATATATATA [CACACA_site501],10.2 ± 0.4
21,TATAATAAATCGAACTGTACATATATATATATATAT [XGTACX_site7097],10.2 ± 0.33
22,ACGGAAAAAGAAAAGGTGCATATGGACACAATATAT,9.35 ± 0.17
23,TGAAAAATGTAATGCTCACACATATATATATATATA [CACACA_site5213],10.2 ± 0.32

row,Sequence,gcPBM binding intensity (ln)
1,TGTATTTTTAACATATGTACGAATAGCACGTGTTAT [XGTACX_site3640],8.89 ± 0.44
2,TCCTTTTTTTTTTATGCACACACAATTATACATTCC [CACACA_site9287],9.06 ± 0.4
3,GATGCTAAAATTTATACACACAAAAAAAAAAAATTC [CACACA_site3284],8.47 ± 0.46
4,TTCTTAATATTGCATGCACACTATATAATAATTGAA [CACACA_site4720],10.41 ± 0.057
5,TTATTTATTTATTGTTGTACACAAAATGATTCTTAA [XGTACX_site6480],8.7 ± 0.2
6,TCAAAAATTTATATAGTGCAATATATATATAATGTA,8.31 ± 0.42
7,AAAAAAAAAAAACATACACACACATATATATATATA [CACACA_site8452],10 ± 0.54
8,GTTTGGTGGTGTTTTGGTACGTACGGGGGTGTATGT [XGTACX_site1211],9.66 ± 0.2
9,GAAGGAATATACAATTGTACTTGGCAAAAAAAAAAA [XGTACX_site1884],8.74 ± 0.67
10,AAAAAAAATTAAAATAAAATATAAATATAAAATATA [GTGCAC_negctrl_site714],8.23 ± 0.24
11,TATCAAAATTGTAATTGTACTTGTAAGTGGATATAT [XGTACX_site5949],8.68 ± 0.3
12,CACAGACACGGACACACACACACACCCACATATATA [CACACA_site4355],8.73 ± 0.41
13,ATATATAGATAATCAAGTACATAACAAGATATAAGA [XGTACX_site2186],8.81 ± 0.47
14,CCATAAAAAGGATACACACACACACCCACATATATA [CACACA_site903],8.71 ± 0.45
15,ATTACAAAAAAAAAAAAAAAAAAAAAAAAAAAAAAA [CACACA_negctrl_site448],7.95 ± 0.33
16,TGCAAAAAAAAAAAAAAAAAATATATGGAAATATAT [GTGCAC_negctrl_site257],8.54 ± 0.19
17,AATAAATAAAAAACATGTACAAATATAATATAGCAT [XGTACX_site6429],9.18 ± 0.5
18,CATTATTATTAACATACACACGTGTTATATACCCCC [CACACA_site9365],10.2 ± 0.41
19,ATATATATAAATATATGTACATAAATATATTTGTAA [XGTACX_site6715],8.47 ± 0.42
20,ATATATATATATTTATGTACATATATTTTTTTTTTT [XGTACX_site8558],9.73 ± 0.28
21,CATATATATATATATACACACATATATATTTTCTTT [CACACA_site1457],8.69 ± 0.15
22,AAATTAAAATAATAATTCTACAAATTAATTTATCAT [XGTACX_negctrl_site44],7.97 ± 0.49
23,TATATATATATATATACACACATACAGATATATATT [CACACA_site4629],10.2 ± 0.36

row,Sequence,gcPBM binding intensity (ln)
1,ATAAATAATATAAATACACACTAAAAAAAATATATA [CACACA_site4456],8.62 ± 0.54
2,TACATATTTATATACACACACACACGGATATTTATA [CACACA_site7239],8.94 ± 0.28
3,TATATACTTTATAAATGTACATATAATGTATTATTT [XGTACX_site7313],8.34 ± 0.42
4,AAATTAATATAAATATGTACATAAATAATAAAATAT [XGTACX_site6131],8.71 ± 0.5
5,TTTTTTTTTTTTGAAGTGCATTACTTTTTTTGTATT [GTGCAC_site9811],8.5 ± 0.23
6,ATTTATCTATAATATACACACATATAACAGACATAT [CACACA_site6469],8.52 ± 0.33
7,AAAAGGAACAGACACACACACATATATATATATATA [CACACA_site3587],10.3 ± 0.25
8,TATATATATATATATACACACACACCCACCAAAGCG [CACACA_site7904],10.3 ± 0.26
9,AGGATAATATACAAAAGTACATAAAACTAAAAAAAC [XGTACX_site605],9.01 ± 0.24
10,GGAAAAGGTATCCGTTCACACATAAATGGATACCAT [CACACA_site5072],8.31 ± 0.4
11,CTCATCCTTACATACACACACATATATATATATATA [CACACA_site103],10.2 ± 0.29
12,ATAAATAAAACAAAATGTACAAATATTCATATATTC [XGTACX_site1307],8.49 ± 0.32
13,ACATTATATAAAATATGTACACATAAATAAATAAAT [XGTACX_site5031],8.73 ± 0.41
14,TCGTGTTTTAAAAAAATGAAGAAAAGTAAAAAAAAA [XGTACX_negctrl_site23],8.46 ± 0.67
15,ATAAAAAATATCACATAAAATAAAAAAAGAAAGGAT [XGTACX_negctrl_site294],9.06 ± 0.52
16,TATTTATTCTCCAACACACACACATATATTTATATA [CACACA_site7376],8.69 ± 0.53
17,TATATAGTAATTTATTCACACAATTGGCACACCTCA [CACACA_site4679],8.71 ± 0.35
18,TTTTTATTTATATATATATATATATATTATATATAA [CACACA_negctrl_site1654],8.34 ± 0.36
19,ATATAAAAAAAATTTAGTACATATATATATATATAT [XGTACX_site8635],10.2 ± 0.48
20,GAATCACTAATTTTTTTACACACCACAATTTAATTT [CACACA_site8311],8.94 ± 0.47
21,TTTATTATCTTATTCACACACATATATATATATATA [CACACA_site2869],10.2 ± 0.41
22,TGTATAAATATAATCACACATATATATATATATATA [CACACA_site4365],10.3 ± 0.73
23,GTATAAAAGTTATATACACACAACAGAATTACATAT [CACACA_site6212],8.68 ± 0.49

row,Sequence,gcPBM binding intensity (ln)
1,TATAACATAGGACACACACACATACATACACAAAAA [CACACA_site5062],8.94 ± 0.35
2,ACACAAGCACACAAATGTACATATATATATATATAT [XGTACX_site5146],10.2 ± 0.13
3,CTTTAAACCCTGAACACACACAAATACACCCAAAAA [CACACA_site4297],8.81 ± 0.42
4,GCCATTAATTTATACACACACATTATGATTTTTTAT [CACACA_site754],8.86 ± 0.28
5,ATGGAAATAAAAAAAAAAAAAAAAAAAAATATATAT [GTGCAC_negctrl_site67],8.36 ± 0.33
6,ATTTTGTTATTATATATATATATATATATATATATA [XGTACX_negctrl_site590],10.3 ± 0.57
7,AAAAAAAAAAAAAAAACACACACATATATATATATA [CACACA_site8571],10.1 ± 0.21
8,GGATATAACAAACACACACACACATATATATATATT [CACACA_site4141],8.59 ± 0.19
9,AGTAGTCTGGAGAAGAGTACACAGTATCTGGTAGCT [XGTACX_site2042],8.48 ± 0.47
10,AAAAAAAAAAAAAAAAGTACATATATATATAATTAT [XGTACX_site7836],8.54 ± 0.43
11,ATAAGATGATGGAACTGTAATATATATATATATATA [CACACA_negctrl_site839],10 ± 0.5
12,GTTATATTTAAAATAGTGCAATAAAAATAATAATAT,8.89 ± 0.2
13,TTCATAATAAAAAGGTGTACATATATATATATATAT [XGTACX_site2829],10.34 ± 0.085
14,AAAAAAAAAAGAAACACACACATATATATATATAAT [CACACA_site5052],8.61 ± 0.52
15,TTTTTTTTTTTTTTTACACACAAATGTATACTATAT [CACACA_site1787],8.46 ± 0.43
16,AAAAAAAAAATTAAAACATGCATAAATAAATATATT [TGCATGCA_site866],8.73 ± 0.37
17,ATAAAAATGGTGTTAACACACACATATATATATATA [CACACA_site8089],10.1 ± 0.38
18,TAAAATTAATTTCTGTTGCACTTATTATTAATTAAC,8.84 ± 0.4
19,CCAACTAAAAAGGAATGTACATAGTTATGGTTGGAA [XGTACX_site8762],9.04 ± 0.47
20,AAGCATAAAGTATATAGTACATATATATATATATAT [XGTACX_site2945],10.2 ± 0.26
21,ATACAATGATATATACATATATATATATATATATAT [TGCATGCA_negctrl_site359],10.2 ± 0.49
22,TTGTGTTCTTATTTTTACACCGAAAAATATTAAAAG [CACACA_negctrl_site535],8.55 ± 0.29
23,TATCACAAAATATACTGTACATACAGGCAGTAATAT [XGTACX_site2487],8.71 ± 0.34
